Among the data in PubChem BioAssay (EPA / NIEHS) are outcome values, retold here.

Molecules are shown by their SMILES. Inconclusive results are not listed. Activity calls are given as the source filed them. Rule for the calls: active = hit-call score of the fitted dose curve at least 0.9, where 1 is the maximum; inconclusive = response in the unintended direction; inactive = score below 0.9.

This assay can be described thus: ATG_M_06_TRANS: Attagene TRANS-FACTORIAL HepG2 Assay for M06 Transcription Factor (Internal Marker) (AID 2282983).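 Note: reporter transcript level by RT-PCR then capillary electrophoresis fluorescence.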 To be noted: HepG2 Attagene TRANS M06 internal marker reporter. The essentials: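 mRNA levels of a reporter transcript, quantified as FAM fluorescence on capillary electrophoresis, served as readout. HepG2 cells expressing exogenous GAL4-chimera reporter constructs were exposed for 24 h. Gain of signal over DMSO was evaluated.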
As for `Cc1occc1C(=O)Nc1ccc(C(=O)N2CCC(F)(F)/C(=C\C(=O)N3CCC(N4CCCCC4)CC3)c3ccccc32)cc1`, the molecule was called inactive. For `O=c1c(-c2ccc(O)cc2)coc2cc(O)cc(O)c12`, the molecule was called inactive. On to `O=C(O)c1ccccc1-n1cc(C(=O)O)c(=O)c2cc(Nc3c(F)cc(F)cc3Cl)c(Cl)cc21`, for which the molecule was classed as inactive.

On to `CCCCOC(=O)c1ccc(O)cc1`, for which the outcome was inactive. Regarding `O=C(O)Cc1cc(I)c(Oc2ccc(O)c(I)c2)c(I)c1`, the outcome was inactive. Take `CC[C@@H]1C[C@H](N(Cc2cc(C(F)(F)F)cc(C(F)(F)F)c2)C(C)=O)c2cc(C(F)(F)F)ccc2N1C(=O)OC(C)C`: the molecule was called inactive. The entry for `CCCCCCCCOC(=O)c1cc(O)c(O)c(O)c1` is “inactive”; for `Cc1cn([C@H]2C[C@H](N=[N+]=[N-])[C@@H](CO)O2)c(=O)[nH]c1=O` it is “inactive”. Take `CN(C)C(=O)C1(N2CCCCC2)CCN(CC[C@@]2(c3ccc(Cl)c(Cl)c3)CN(C(=O)c3ccccc3)CCO2)CC1`: the outcome was inactive. In the case of `O=C1O[C@H]([C@@H](O)CO)C(O)=C1O` it was “inactive”; in that of `Oc1ccc2ccccc2c1`, “inactive”. Consider `O=C(Nc1ccc(Cl)cc1)Nc1ccc(Cl)c(Cl)c1`, for which the outcome was inactive. `O=CCCCC=O`: the call was inactive. In the case of `Cc1c2ccccc2c(C)c2c1ccc1ccccc12` it was “inactive”. The entry for `O=C(O)Cn1c(=O)n(Cc2ccc(Br)cc2F)c(=O)c2ccc(Cl)cc21` is “inactive”. In the case of `CCCCCCCCCCCC[N+](C)(C)C` it was “inactive”; in that of `CC(C)(C)c1csc(-c2cc3cc(OCc4ccccc4CC(=O)O)ccc3o2)n1`, “inactive”; in that of `CC/C(=C(/CC)c1ccc(O)cc1)c1ccc(O)cc1`, “inactive”. Regarding `CCOC(=O)O[C@H](C)OC(=O)c1ccc2c(c1)cc(C(=O)NC1CCN(C(C)C)CC1)n2Cc1cc(-c2ccc(Cl)s2)on1`, the molecule was classed as inactive. Consider `COCC(C)OCC(C)OCC(C)O` (stereo unspecified), for which the molecule was classed as inactive. In the case of `c1ccc(C[n+]2cccc3ccccc32)cc1` it was “inactive”; in that of `CCN(Cc1cccnc1)C(=O)c1cccc(Cl)c1[C@]1(C)C(=O)N(Cc2ccc(OC)cc2OC)c2ccc(Cl)cc21`, “inactive”; in that of `O=C1CCC(C2CCCCC2)CC1`, “inactive”. `COc1cc(C(=O)NC2CCN(C)CC2)ccc1Nc1ncc2c(n1)N(C1CCCC1)CC(F)(F)C(=O)N2C`: the molecule was called inactive. With `CCO[Si](CCCNC(N)=O)(OCC)OCC`, the result was inactive. In the case of `Cc1ccc2oc(CN(Cc3ccccc3)C(=O)Nc3c(F)cc(F)cc3F)c(-c3ccc(Cl)cc3)c2c1`, the molecule was classed as inactive. The entry for `O=C(OCCCCCCOC(=O)c1ccccc1)c1ccccc1` is “inactive”. In the case of `CC(C)(c1cc(Br)c(O)c(Br)c1)c1cc(Br)c(O)c(Br)c1` it was “inactive”. The entry for `C[C@]12CC[C@@H]3c4ccc(O)cc4CC[C@H]3[C@@H]1CC[C@H]2O` is “inactive”; for `Clc1ccccc1C(c1ccccc1)(c1ccccc1)n1ccnc1` it is “inactive”; for `CCCCOC(=O)CC(CC(=O)OCCCC)(OC(C)=O)C(=O)OCCCC` it is “inactive”.
